In PubChem BioAssay (NCATS):
Records with an inconclusive call do not appear. Values without a mark were called inactive. Activity calls are given as the source filed them. The call rests on the fitted dose curve; in most records, active means well fitted cell-killing curve with a large enough effect; inconclusive means small, poorly fitted or top-dose-only effect, or effect the other way; inactive means no such curve, though single readings can be large or run the other way.

Experiment: Quantitative High-Throughput drug screen in 47 multiple myeloma cell lines against the NCATS MIPE library collection: XG6_PLB cell viability assay (AID 1919865); further: nearly all actives have a fitted effect of over 40% in size
Conditions: XG6 myeloma viability, CellTiter-Glo ATP luminescence, 48 h; series mostly up to 45.8 µM; viability (% of control): at the top concentration
Text: PI: Beverly A. Mock Ph.D.
Laboratory of Cancer Biology and Genetics,
Center for Cancer Research, National Cancer Institute,
National Institute of Health, Bethesda, Maryland
Drug resistance and disease progression are common in multiple myeloma (MM) patients, underscoring the need for new therapeutic combinations. […] We hypothesized that effective combinations would reduce MYC expression and enhance p16 activity. […] These preclinical data identify potentially useful drug combinations for evaluation in drug-resistant MM and reveal potential mechanisms of combined drug sensitivity.
Described herein is the primary MIPE qHTS used to cherrypick compounds. Validated compounds were then further tested for potential synergistic activiy.
[1] Peat TJ, Gaikwad SM, Dubois W, Gyabaah-Kessie N, Zhang S, Gorjifard S, Phyo Z, Andres M, Hughitt VK, Simpson RM, Miller MA, Girvin AT, Taylor A, Williams D, D'Antonio N, Zhang Y, Rajagopalan A, Flietner E, Wilson K, Zhang X, Shinn P, Klumpp-Thomas C, McKnight C, Itkin Z, Chen L, Kazandijian D, Zhang J, Michalowski AM, Simmons JK, Keats J, Thomas CJ, Mock BA. Drug combinations identified by high-throughput screening promote cell cycle transition and upregulate Smad pathways in myeloma. Cancer Lett. 2023 Aug 1;568:216284. doi: 10.1016/j.canlet.2023.216284. Epub 2023 Jun 24. PMID: 37356470; PMCID: PMC10408729.
SEQUENCE No. (e.g., 1, 2, 3, etc.); […] (e.g., Cells, Incubation, Reagent, etc.); VALUE and DESCRIPTION.
1; Cells; 5 uL; white, solid bottom 1536-well Greiner assay plate.
2; Compounds; 23 nL; Kalypsis pin tool (Wako USA) equipped with a 1536-well pin head to transfer to the assay plates.
3; Incubation; 48 hours; 37C incubation.
4; Reagent;5uL; CellTiter Glo (Promega).
5; Detector; 425V; Luminescence; Viewlux PerkinElmer.
NOTES (numbers refer to Sequence numbers above)
1. The cell-based screening methods employed in this study were like those previously published. Briefly, the corresponding myeloma cell lines were screened in 1,536-well plates with 500 cells, 5-uL per well for inhibition of cell viability (assessed by measuring ATP levels with CellTiterGlo).
2. NCATS MIPE 4.0 library of approved and investigational drugs were added using the Kalypsis pin tool. Wells treated with DMSO only for 100% viability and media only for 0% viability were used as controls.
3. The assay plates were covered and incubated for 48 hours in a 37C, 5% CO2 incubator with controlled humidity.
4. After 48 hours, CellTilter-GloTM luminescent substrate mix (Promega) reagent was added to the assay plate and plates we incubated for 5 min at room temperature.
5. Signal was measured as median relative luminescence units on a ViewLux (PerkinElmer) multiplate reader.
[1] Heske CM, Davis MI, Baumgart JT, Wilson K, Gormally MV, Chen L, Zhang X, Ceribelli M, Duveau DY, Guha R, Ferrer M, Arnaldez FI, Ji J, Tran HL, Zhang Y, Mendoza A, Helman LJ, Thomas CJ. Matrix Screen Identifies Synergistic Combination of PARP Inhibitors and Nicotinamide Phosphoribosyltransferase (NAMPT) Inhibitors in Ewing Sarcoma. Clin Cancer Res. 2017 Dec 1;23(23):7301-7311. doi: 10.1158/1078-0432.CCR-17-1121. Epub 2017 Sep 12. PMID: 28899971; PMCID: PMC6636827.
Potency means the concentration at half of the fitted maximal effect.

| Structure (SMILES) | Potency | viability (% of control) [%] |
| --- | --- | --- |
| Cc1[nH]c2ccccc2c1CCNCc1ccc(C=CC(=O)NO)cc1 | 0.148 µM (active) |  |
| Nc1nc(Nc2ccc(S(N)(=O)=O)cc2)nn1C(=O)c1c(F)cccc1F | 2.35 µM (active) |  |
| Cc1nc2ccc(CN(C)c3ccc(C(=O)N[C@@H](CCC(=O)O)C(=O)O)s3)cc2c(=O)[nH]1 |  | 91.4 |
| CCOc1cc2ncc(C#N)c(Nc3ccc(F)c(Cl)c3)c2cc1NC(=O)C=CCN(C)C | 2.64 µM (active) |  |
| C[C@]12CC[C@H](O)CC1=CCC1C2CC[C@]2(C)C(n3cnc4ccccc43)=CCC12 (stereo not given in full) | 14.8 µM (active) |  |
| CNC(=O)CN1CCC(Oc2cc3c(Nc4cccc(Cl)c4F)ncnc3cc2OC)CC1 |  | 33.4 |
| O=c1[nH]nc(Sc2ncc([N+](=O)[O-])s2)n1-c1ccc2c(c1)OCCO2 | 2.09 µM (active) |  |
| COc1cc(OC2CCN(C)CC2)ccc1Nc1ncc2c(n1)n(C1CCCC1)c(=O)n2C | 4.69 µM (active) |  |
| COc1ccc(OC)c(-c2nnc3ccc(-c4ccc(OC)c(O[C@@H]5CCOC5)c4)nn23)c1 | 8.33 µM (active) |  |
| CC(C)(C)OC(=O)Nc1ccc(-c2cc(C(=O)NCCCCCCC(=O)NO)no2)cc1 | 3.72 µM (active) |  |
| CC(C)(C)c1cc(NC(=O)Nc2ccc(-c3cn4c(n3)sc3cc(OCCN5CCOCC5)ccc34)cc2)no1 | 0.418 µM (active) |  |
| CC[C@@H]1C(=O)N(C)c2cnc(Nc3ccc(C(=O)NC4CCC(N5CCN(CC6CC6)CC5)CC4)cc3OC)nc2N1C(C)C (stereo not given in full) | 0.209 µM (active) |  |
| CNC(=O)c1ccccc1Nc1nc(Nc2ccc(N3CCOCC3)cc2OC)ncc1Cl | 5.9 µM (active) |  |
| COc1cccc2nc(-c3cccs3)nc(NN3C(=O)C=C(C)C3=O)c12 | 0.0833 µM (active) |  |
| CC(C)c1ccccc1Cc1cc(C(=O)Nc2ccc(S(=O)(=O)c3ccccc3C(C)(C)C)cc2)c(O)c(O)c1O | 7.43 µM (active) |  |
| CC(C)c1cc(-c2n[nH]c(=O)n2-c2ccc3c(ccn3C)c2)c(O)cc1O | 0.059 µM (active) |  |
| CCC(=C(c1ccccc1)c1ccc(OCCN(C)C)cc1)c1ccccc1 | 20.9 µM (active) |  |
| Nc1ccc(C(=O)c2cc3c(ccc4ccccc43)[nH]2)cc1 | 0.662 µM (active) |  |
| CC1(C)O[C@@H]2C[C@@H]3[C@H]4C[C@@H](F)C5=CC(=O)C=C[C@]5(C)[C@@]4(F)[C@@H](O)C[C@]3(C)[C@]2(C(=O)CO)O1 |  | 97.1 |
| CN(c1ncccc1CNc1nc(Nc2ccc3c(c2)CC(=O)N3)ncc1C(F)(F)F)S(C)(=O)=O | 3.72 µM (active) |  |

| Structure (SMILES) | Potency | viability (% of control) [%] |
| --- | --- | --- |
| CNc1nccc(-c2cccnc2Oc2cc(C(=O)Nc3cccc(C(F)(F)F)c3)ccc2C)n1 | 2.35 µM (active) |  |
| C=CC(=O)Nc1cc2c(Nc3ccc(F)c(Cl)c3)ncnc2cc1C#CC(C)(C)N1CCN(C)CC1 | 0.296 µM (active) |  |
| CCS(=O)(=O)c1cccc(-c2cc(C(=O)NC3CCN(C)CC3)c(C)c3[nH]c4ncc(C)cc4c23)c1 | 0.833 µM (active) |  |
| CCN(CC)CCCCNc1ncc2cc(-c3cc(OC)cc(OC)c3)c(NC(=O)NC(C)(C)C)nc2n1 | 5.9 µM (active) |  |
| Cn1cncc1[C@@](N)(c1ccc(Cl)cc1)c1ccc2c(c1)c(-c1cccc(Cl)c1)cc(=O)n2C | 1.87 µM (active) |  |
| CC[C@H](CO)Nc1nc(NCc2ccccc2)c2ncn(C(C)C)c2n1 | 14.8 µM (active) |  |
| O=C(O)CO.[NH2-].[NH2-].[Pt+2] |  | 106 |
| Cc1cnc(-c2cnc(NCCNc3ccc(C#N)cn3)nc2-c2ccc(Cl)cc2Cl)[nH]1 | 6.62 µM (active) |  |
| CC(=O)OCC(=O)[C@@]1(O)[C@H](C)C[C@H]2[C@@H]3C=C(C)C4=Cc5c(cnn5-c5ccccc5)C[C@]4(C)[C@@H]3[C@@H](O)C[C@@]21C | 4.18 µM (active) |  |
| CC(O)C1C(=O)N2C(C(=O)O)=C(SC3CNC(C(=O)N(C)C)C3)C(C)C12 (stereo not given) |  | 82.5 |
| C[C@H]1C[C@@H]2[C@@H]([C@@H](O)C[C@@]3(C)[C@H]2CC[C@]3(O)C(=O)CO)[C@@]2(C)C=CC(=O)C=C12 |  | 97.7 |
| COc1ccc(-n2nc(C(N)=O)c3c2C(=O)N(c2ccc(N4CCCCC4=O)cc2)CC3)cc1 |  | 108 |
| COc1cc2c(Nc3ccc(NC(=O)c4ccccc4)cc3)ncnc2cc1OCCCN1CCOCC1 | 14.8 µM (active) |  |
| O=C(O)c1ccc2cc(-c3ccc(O)c(C45CC6CC(CC(C6)C4)C5)c3)ccc2c1 | 0.132 µM (active) |  |
| COc1cc(C(=O)N2CCC(N3CCN(C)CC3)CC2)ccc1Nc1ncc2c(n1)N(C)c1ccccc1C(=O)N2C | 5.26 µM (active) |  |
| Cc1cn2c(-c3cn[nH]c3)cnc2c(Nc2ccc(C(=O)N3CCNCC3)cc2F)n1 | 2.96 µM (active) |  |
| COC(=O)c1ccc2c(C(=Nc3ccc(N(C)C(=O)CN4CCN(C)CC4)cc3)c3ccccc3)c(O)[nH]c2c1 | 0.0469 µM (active) |  |
| CC(C)CC(=O)Nc1n[nH]c2c1CN(C(=O)C1CCN(C)CC1)C2(C)C | 0.935 µM (active) |  |
| CC(=O)OCCN1C(=O)c2c(C)nc3ccc(S(=O)(=O)N4CCOCC4)cc3c2C1=O |  | 116 |
| OCc1ccc(-c2ccc(-c3ccc(CO)s3)o2)s1 | 16.6 µM (active) |  |
